# From PubChem BioAssay
# OTUD3 block: inhibitors of human OTUD3 deubiquitinase. OTU domain-containing protein 3 (Homo sapiens), Q5T2D3. purified OTUD3, Ub-rhodamine fluorescence, 2 h. inhibition, % at 25 µM. actives 0.7% (n = 47,000). AID 1645858, 2021
# UCHL1 inh: inhibitors of human UCHL1 deubiquitinase; Ubiquitin carboxyl-terminal hydrolase isozyme L1 (Homo sapiens), P09936; purified UCHL1, Ub-rhodamine cleavage fluorescence; inhibition, % at 20 µM; actives 0.2% (n = 47,000)
# USP8 block: inhibitors of human USP8 deubiquitinase | Ubiquitin carboxyl-terminal hydrolase 8 (Homo sapiens), P40818 | purified USP8, Ub-rhodamine cleavage fluorescence, 30 min | inhibition, % at 20 µM | actives 4.2% (n = 47,000) | AID 1645853, 2021
# USP7 inh: inhibitors of human USP7 deubiquitinase. purified USP7, Ub-rhodamine cleavage fluorescence. inhibition, % at 20 µM. actives 0.3% (n = 47,000). AID 1645854, 2021
# USP10 block: inhibitors of human USP10 deubiquitinase; Ubiquitin carboxyl-terminal hydrolase 10 (Homo sapiens), Q14694; purified USP10, Ub-rhodamine fluorescence, 60 min; inhibition, % at 20 µM; actives 1.1% (n = 47,000); AID 1645856, 2021
# Numbers stand for hits; . = inactive. An excerpt weighted towards active compounds, which were near 5% of everything screened. No stated cut-off is given here; in the data, active means inhibition above about 30%; inactive means the rest.
SMILES,OTUD3 block,UCHL1 inh,USP8 block,USP7 inh,USP10 block
O=[N+]([O-])c1cccc(-c2noc(CSc3ccccc3)n2)c1,.,.,.,.,.
O=c1[nH]c(=O)c2c(-c3ccc(-c4ccccc4)cc3)ccnc2[nH]1,.,.,76,.,.
Cc1cc(C)nc(NC(=O)c2ccco2)n1,.,.,.,.,.
Fc1cccc(-n2cc(-c3noc(-c4ccc[nH]4)n3)nn2)c1,.,.,35,.,.
CCN(CC)C(=O)CN1CCCC(c2ncncc2-c2cc(C)no2)C1 (stereo not drawn),30,.,.,.,.
CN1CCCn2cc(S(=O)(=O)NCCc3ccc(Cl)cc3)cc2C1=O,.,.,.,.,.
CCc1ccc(CN(C)C(=O)c2ccc(NS(=O)(=O)c3ccc(F)c(F)c3)cc2)cc1,.,.,.,.,38
O=C(Cn1cc(S(=O)(=O)Cc2ccc(F)cc2)c2ccccc21)N1CCCCCC1,.,.,.,.,.
Cc1ccc(Cn2c(=O)n(CCC(=O)NCCc3ccccc3)c(=O)c3ccccc32)cc1,.,.,33.8,.,.
CCc1ccc(CNCC2COCc3c(C)nnn3C2)o1 (stereo not drawn),.,.,.,.,.
O=C(Nc1ccccc1F)c1nc(-c2cn(-c3ccc(F)cc3)nn2)no1,.,.,90,.,.
CCn1cc(C(=O)Nc2cccc(F)c2)c(S(=O)(=O)N2CCCCCC2)n1,.,.,.,.,.
COc1ccc(C(=O)Nc2cccc(N3CCCCC3=O)c2)cc1,.,.,.,.,.
O=C(c1ccc2c(c1)OCO2)N1CC(C(=O)N2CCN(c3ncccn3)CC2)C1,.,.,.,.,.
CCOC(=O)C1CCN(C(=O)c2[nH]nc3c2COc2ccccc2-3)CC1,.,.,.,.,.
O=C(Cn1cc(C(=O)C(F)(F)F)c2ccccc21)N1CCc2ccccc21,.,.,68,.,.
O=C(O)c1ccccc1N[C@H]1O[C@H](CO)[C@@H](O)[C@@H](O)[C@H]1O,.,.,.,.,.
O=C(Cn1c(=O)n(Cc2ccc(F)cc2)c(=O)c2ncccc21)Nc1ccccc1,.,.,.,.,.
NC(c1c(O)ccc2ccccc12)P(=O)(O)O (stereo not drawn),.,.,37.5,.,.
CCOc1ccc(S(=O)(=O)N(C)c2ccc(OCC(=O)Nc3ccccc3)cc2)cc1,.,.,.,.,.
CC1=CC(=O)C(C2=C(O)C(=O)C(C)=CC2=O)=C(O)C1=O,36,.,32,.,.
COc1ccc(Cl)c(NC(=O)C2CC(=O)Nc3cc(-c4ccccc4)nn32)c1 (stereo not drawn),.,.,32,.,.
O=c1cc(-c2cncc(-c3cc4ccccc4o3)c2)nc(-c2ccccc2)[nH]1,.,.,.,.,.
Cc1ccccc1C(=O)Nc1ccc(Cc2ccc(NC(=O)c3ccccc3C)c(O)c2)cc1O,.,.,43,.,.
O=C1CC(c2nc3ccccc3n2CCOc2ccc(Cl)cc2)CN1c1ccccc1 (stereo not drawn),.,.,87,.,.
SMILES,OTUD3 block,UCHL1 inh,USP8 block,USP7 inh,USP10 block
O=C(O)c1ccc(Cl)c(NC(=O)C2COc3ccccc3O2)c1 (stereo not drawn),.,.,.,58,.
O=C1CC(c2ccco2)Cc2nc(N3CCc4ccccc43)ncc21 (stereo not drawn),.,.,40,.,.
O=C(Nc1ccccc1F)C1CCCN(S(=O)(=O)Cc2ccc(F)cc2)C1 (stereo not drawn),.,.,.,.,.
COc1ccc(-c2onc(C)c2C)cc1S(=O)(=O)NCc1ccc(F)cc1,.,.,.,.,58
COc1ccc(-n2c(=O)c3ccc(C(=O)NCCc4ccccc4)cc3n(CC(=O)NCCC3=CCCCC3)c2=O)cc1,.,.,.,.,55
O=C(CC1N=C(N2CCN(c3ccccc3)CC2)NC1=O)Nc1ccccc1 (stereo not drawn),.,.,.,.,.
Cc1cc(C(=O)N2CCCCC2)c2c(=O)n(Cc3cccc(F)c3)c(=O)n(C)c2n1,.,.,.,.,.
CC(CCc1ccccc1)NCc1c(C(=O)O)n(Cc2ccc(F)cc2)c2ccccc12 (stereo not drawn),.,.,.,.,.
COc1ccccc1Nc1cc(C(=O)NCC2CCCO2)c2ccccc2n1 (stereo not drawn),.,.,.,.,.
O=C(Nc1noc2ccccc12)c1ccco1,.,.,47,.,.
O=C(c1cc(C2CCCCC2)no1)N1C[C@@H](O)[C@H](N2CCOCC2)C1,.,.,.,.,.
Nc1ccc(NS(=O)(=O)c2ccc3c(c2)OCCCO3)cc1,.,.,33,.,.
Cc1[nH]c(C)c(S(=O)(=O)Nc2ccc(Cl)cc2)c1-c1nc(C2CC2)no1,.,.,.,.,.
CCCCCCCCCCCC1=C(O)C(=O)C=C(O)C1=O,94,.,60,50,80
COc1ccccc1-c1nc(-c2cccc(OCC(=O)Nc3ccccc3C)c2)no1,.,.,.,.,.
COc1ccc(CCNc2cc3n(c(=O)n2)CCc2cc(OC)c(OC)cc2-3)cc1OC,.,.,.,.,.
O=C(CNC(=O)c1cc(F)cc(F)c1)Nc1nc2ccccc2[nH]1,.,.,36,.,.
CC(=O)Nc1ccc(OCC(O)CN2CCc3ccccc3C2)cc1 (stereo not drawn),.,.,.,.,.
Cc1cccc(CNC(=O)C2CCCN(S(=O)(=O)N3CCCCC3)C2)c1 (stereo not drawn),.,.,32.3,.,.
COc1cc(O)c2c(c1)C(=O)c1cc3c(c(O)c1C2=O)C(OC1OC(C)C(OC)C(O)C1OC)C(OC)C(C)(O)C3=O (stereo not drawn),.,.,.,.,.
O=C(CSc1ccc2nnc(-c3ccncc3)n2n1)Nc1cccc(C(F)(F)F)c1,.,.,90,.,.
O=c1[nH]c2ccc(S(=O)(=O)Nc3ccc(O)c4ccccc34)cc2[nH]1,63.5,37.4,95.3,.,49.2
